Results as given in ChEMBL document CHEMBL5606460, “ASAP - DENV-2 NS2B-NS3 protease fluorescence single point” (2024).
The whole screen tested about 2,000 compounds, of which about 110 (5.5%) showed an effect of 50% or more. The full list was thinned out, with strong results kept by preference.

Target: Genome polyprotein (dengue virus type 2) (UniProt P29990)
[1] = Thailand/16681/1984, Concentration 25.0 uM, Number of replicates 1.0

SMILES: O=Cc1ccc(N2CCC(C(=O)N[C@H]3CCOc4ccc(F)cc43)CC2)cc1
- inhibition [1]: 15.7%

SMILES: COc1cc(Cc2cnn(-c3ccc(F)cc3)c2)nc(N2CCNCC2)n1
- inhibition (Thailand/16681/1984, Concentration 49.5 uM, Number of replicates 2.0, Standard deviation 0.031215136118926425 %): 0.871%
- inhibition (Thailand/16681/1984, Concentration 99.01 uM, Number of replicates 2.0, Standard deviation 1.7579341775024742 %): 1.83%
- inhibition (Thailand/16681/1984, Concentration 198.0 uM, Number of replicates 2.0, Standard deviation 1.6450393762001025 %): 5.51%

SMILES: O=C(O)c1ccn(C2CCN(Cc3c[nH]c4ccccc34)CC2)n1
- inhibition (Thailand/16681/1984, Concentration 49.5 uM, Number of replicates 2.0, Standard deviation 2.1869842063089484 %): -2.55%
- inhibition (Thailand/16681/1984, Concentration 99.01 uM, Number of replicates 2.0, Standard deviation 2.684345636447637 %): -2.42%
- inhibition (Thailand/16681/1984, Concentration 198.0 uM, Number of replicates 2.0, Standard deviation 2.4976754742252494 %): -2.46%

SMILES: Cc1cnc(NC(=O)C2CCN(c3ccc(C=O)cc3)CC2)c([N+](=O)[O-])c1
- inhibition [1]: 14.4%

SMILES: Cc1cc(CO)c2cccc(Cc3cccc(NC(=O)Cc4c[nH]c5ccccc45)c3)c2n1
- inhibition (Thailand/16681/1984, Concentration 49.95 uM, Number of replicates 2.0, Standard deviation 0.8412168519630298 %): -0.469%
- inhibition (Thailand/16681/1984, Concentration 99.9 uM, Number of replicates 2.0, Standard deviation 1.20193607081355 %): 3.26%

SMILES: Cc1cc(CO)c2cccc(Cc3ccccc3NC(=O)C[C@H]3CCCN3)c2n1
- inhibition (Thailand/16681/1984, Concentration 49.95 uM, Number of replicates 2.0, Standard deviation 2.3110961437297597 %): -1.74%
- inhibition (Thailand/16681/1984, Concentration 99.9 uM, Number of replicates 1.0): -1.01%

SMILES: Cc1cnccc1NC(=O)c1cncc(S(C)(=O)=O)c1
- inhibition (Thailand/16681/1984, Concentration 49.5 uM, Number of replicates 2.0, Standard deviation 0.09362930826064811 %): 1.61%
- inhibition (Thailand/16681/1984, Concentration 99.01 uM, Number of replicates 2.0, Standard deviation 0.10343333957385824 %): 2.02%
- inhibition (Thailand/16681/1984, Concentration 198.0 uM, Number of replicates 2.0, Standard deviation 0.39657621920361824 %): 2.99%

SMILES: COc1cc(CC(=O)NCc2cccnc2)nc(N2CCNCC2)n1
- inhibition (Thailand/16681/1984, Concentration 49.5 uM, Number of replicates 2.0, Standard deviation 1.473545535483215 %): -5.12%
- inhibition (Thailand/16681/1984, Concentration 99.01 uM, Number of replicates 2.0, Standard deviation 1.7989399422367844 %): -4.77%
- inhibition (Thailand/16681/1984, Concentration 198.0 uM, Number of replicates 2.0, Standard deviation 1.3802101593440819 %): -3.61%

SMILES: O=C(O)c1cc(Cl)ccc1NS(=O)(=O)c1ccc(Oc2ccccc2Cl)cc1
- inhibition (Thailand/16681/1984, Concentration 49.5 uM, Number of replicates 2.0, Standard deviation 0.09788858447746204 %): 95.7%
- inhibition (Thailand/16681/1984, Concentration 99.01 uM, Number of replicates 2.0, Standard deviation 0.14802782416517393 %): 94.6%
- inhibition (Thailand/16681/1984, Concentration 198.0 uM, Number of replicates 2.0, Standard deviation 0.06255266668592849 %): 91.9%

SMILES: CNC(=O)c1cc(Cl)ccc1NS(=O)(=O)c1ccc(Oc2ccccc2Cl)cc1
- inhibition (Thailand/16681/1984, Concentration 49.5 uM, Number of replicates 2.0, Standard deviation 2.214504665393713 %): 57.1%
- inhibition (Thailand/16681/1984, Concentration 99.01 uM, Number of replicates 2.0, Standard deviation 0.44410505168195935 %): 89.7%
- inhibition (Thailand/16681/1984, Concentration 198.0 uM, Number of replicates 2.0, Standard deviation 0.048202507704939286 %): 89.7%

SMILES: CNC(=O)c1cc(Cl)ccc1NS(=O)(=O)c1ccc(OC)cc1
- inhibition (Thailand/16681/1984, Concentration 49.5 uM, Number of replicates 2.0, Standard deviation 1.598704816821166 %): -9.51%

SMILES: CNC(=O)c1cnncc1NS(=O)(=O)c1ccc(Oc2ccccc2Cl)cc1
- inhibition (Thailand/16681/1984, Concentration 49.5 uM, Number of replicates 2.0, Standard deviation 2.9688082409176766 %): 2.22%
- inhibition (Thailand/16681/1984, Concentration 99.01 uM, Number of replicates 2.0, Standard deviation 2.2862743420867915 %): 7.71%
- inhibition (Thailand/16681/1984, Concentration 198.0 uM, Number of replicates 2.0, Standard deviation 2.701916446857586 %): 19.5%

SMILES: CNC(=O)c1cc(Cl)ccc1NS(=O)(=O)c1ccc(NS(C)(=O)=O)cc1
- inhibition (Thailand/16681/1984, Concentration 49.5 uM, Number of replicates 2.0, Standard deviation 0.6295365180266114 %): 1.5%
- inhibition (Thailand/16681/1984, Concentration 99.01 uM, Number of replicates 2.0, Standard deviation 0.4200098669756753 %): 3.13%
- inhibition (Thailand/16681/1984, Concentration 198.0 uM, Number of replicates 2.0, Standard deviation 0.4807630318175827 %): 6.02%

SMILES: O=S(=O)(Nc1ccc(Cl)cc1)c1ccc(Oc2ccccc2Cl)cc1
- inhibition (Thailand/16681/1984, Concentration 49.5 uM, Number of replicates 2.0, Standard deviation 0.04775136783847868 %): 12.2%
- inhibition (Thailand/16681/1984, Concentration 99.01 uM, Number of replicates 2.0, Standard deviation 0.32853232391890236 %): 22.7%
- inhibition (Thailand/16681/1984, Concentration 198.0 uM, Number of replicates 2.0, Standard deviation 1.060565762839157 %): 44.5%

SMILES: CNC(=O)c1cc(Cl)cc(C)c1NS(=O)(=O)c1ccc(Oc2ccccc2Cl)cc1
- inhibition (Thailand/16681/1984, Concentration 49.5 uM, Number of replicates 2.0, Standard deviation 1.9936078061389018 %): -4.39%
- inhibition (Thailand/16681/1984, Concentration 99.01 uM, Number of replicates 2.0, Standard deviation 1.8430300976388188 %): -5.53%
- inhibition (Thailand/16681/1984, Concentration 198.0 uM, Number of replicates 2.0, Standard deviation 2.010624849106266 %): -7.09%

SMILES: O=C(O)c1cc(Cl)ccc1NS(=O)(=O)c1ccc(Br)cc1
- inhibition (Thailand/16681/1984, Concentration 49.5 uM, Number of replicates 2.0, Standard deviation 1.3795853744617563 %): 7.98%
- inhibition (Thailand/16681/1984, Concentration 99.01 uM, Number of replicates 2.0, Standard deviation 2.3616490916140984 %): 19.6%
- inhibition (Thailand/16681/1984, Concentration 198.0 uM, Number of replicates 2.0, Standard deviation 0.9946440456706616 %): 67%

SMILES: CNC(=O)c1cc(OC)ccc1NS(=O)(=O)c1ccc(Oc2ccccc2Cl)cc1
- inhibition (Thailand/16681/1984, Concentration 49.5 uM, Number of replicates 2.0, Standard deviation 1.018543331825067 %): 7.08%
- inhibition (Thailand/16681/1984, Concentration 99.01 uM, Number of replicates 2.0, Standard deviation 0.3266212172200244 %): 15.5%
- inhibition (Thailand/16681/1984, Concentration 198.0 uM, Number of replicates 2.0, Standard deviation 0.9287695329724984 %): 21.9%
